Test results as given in PubChem BioAssay.

Molecular target: Alpha-2C adrenergic receptor (Homo sapiens) (UniProt P18825)
Experiment: modulators of alpha2C/GIRK thallium flux, primary screen, cell-based, HEK293 alpha2C/GIRK1/2 (AID 624);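 also: slope of fluorescence ratio to pre-addition baseline per second over 15 to 24 s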
Conditions: thallium flux BTC fluorescence, at 10 µM, actives lie on both sides

Chain of Alpha-2C adrenergic receptor (Homo sapiens) (P18825 whole entry, looked up): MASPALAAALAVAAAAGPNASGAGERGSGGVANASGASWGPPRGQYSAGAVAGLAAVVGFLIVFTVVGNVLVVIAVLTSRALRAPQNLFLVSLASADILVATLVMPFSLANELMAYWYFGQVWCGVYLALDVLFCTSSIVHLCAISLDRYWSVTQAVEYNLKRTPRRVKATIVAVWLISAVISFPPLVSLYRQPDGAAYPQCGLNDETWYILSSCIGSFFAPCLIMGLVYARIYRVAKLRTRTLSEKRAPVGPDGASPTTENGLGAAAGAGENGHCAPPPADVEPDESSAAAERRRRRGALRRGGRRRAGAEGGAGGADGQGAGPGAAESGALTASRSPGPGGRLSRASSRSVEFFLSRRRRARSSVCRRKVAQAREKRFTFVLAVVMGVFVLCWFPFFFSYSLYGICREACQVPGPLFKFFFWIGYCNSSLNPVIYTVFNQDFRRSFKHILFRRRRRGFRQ

slope, inactive:
Nc1nonc1N1CCCCC1 0.00308
CC1NC2(C(=O)N(Cc3ccccc3)c3ccccc32)C2C(=O)N(c3ccccc3)C(=O)C12 (stereo not given) 0.0066
CCNC(=O)C1CC(=O)N(Cc2ccc3c(c2)OCO3)C(=Nc2ccc(F)cc2)S1 (stereo not given) 0.00631
N/C(=N/O)c1nc(N2CCCC2)nc(N(c2ccccc2)c2ccccc2)n1 0.00592
O=C(CC1Oc2ccc(Cl)cc2NC1=O)NC1CCCCCC1 (stereo not given) 0.00511
O=C(CSc1n[nH]c(-c2ccco2)n1)Nc1sc2c(c1C(=O)Nc1ccccc1)CCCC2 0.00332
Cc1nc2ccc(S(=O)(=O)NCC(=O)N3CCc4ccccc4C3)cc2s1 0.00627
CN(C1CCCCC1)S(=O)(=O)c1ccc(S(=O)(=O)N2CCN(CCC#N)CC2)cc1 0.00618
CCOC(=O)C(NC(=O)Nc1ccccc1)(OCC)C(F)(F)F (stereo not given) 0.0106
Cc1ccc(NC(=O)CCC(=O)O)cc1F 0.00611
Cc1cc(C)n(-c2cc(N3CCOCC3)ncn2)n1 0.00484
CC1CCCC(C)N1C(=O)COC(=O)c1ccc[nH]c1=O (stereo not given) 0.00649
COc1ccc(N(CC(=O)Nc2cc(C)ccc2C)S(=O)(=O)c2c(C)nn(C)c2C)cc1 0.0057
Cc1ccc(-c2cc3nc4c(c(=O)n3[nH]2)CCCC4)cc1 0.00436
CCSc1oc(-c2cccs2)nc1S(=O)(=O)c1ccccc1 0.00698
CNC(=O)c1nnn(Cc2ccccc2)c1NC(C)=O 0.00612
O=C(CSc1nnc2ccccn12)NCCN1C(=O)CSC1=O 0.00611
CC(=O)Nc1cccc(NC(=O)c2ccco2)c1 0.00425
O=C(CSc1nc2ccsc2c(=O)n1NC(=O)c1ccccc1)Nc1nccs1 0.00492
O=S(=O)(c1ccccc1)N1CCN(S(=O)(=O)c2ccccc2)C1 0.00677
CN(C)S(=O)(=O)c1cccc(C(=O)Nc2cccnc2)c1 0.00527
COc1ccc(Cn2nnnc2CN2CCOCC2)cc1 0.00479
Cc1cc(NS(=O)(=O)c2ccccc2)no1 0.00728
O=C(/C=N/O)NCc1ccncc1 0.00648
Cc1cc(C(=O)NCc2ccc(S(N)(=O)=O)cc2)cs1 0.00394
CCn1cc(C(=O)N2CCOCC2)c(=O)c2cc(S(=O)(=O)N(C)C3CCCCC3)ccc21 0.00672
CCc1nnc(NC(=O)NCN2C(=O)C3C4C=CC(C4)C3C2=O)s1 (stereo not given) 0.00673
CC(=O)c1cc(Cl)ccc1OC(=O)c1ccco1 0.00476
CCOC(=O)CSc1nc2sc(C)c(C)c2c(=O)n1C 0.00254
O=C(c1ccco1)N1CCN(CCCCN2C(=O)c3ccccc3C2=O)CC1 0.00572
CS(=O)(=O)N(CC(=O)NCc1ccncc1)Cc1ccc(Cl)cc1 0.00437
CC1CCc2c(sc(N)c2C(N)=O)C1 (stereo not given) 0.00501
Cc1cc2ccccn2c1C(=O)c1ccncc1 0.00577
Cc1nnc(SCC(=O)NCCN2C(=O)CSC2=O)s1 0.00749
CCOC(=O)c1cccc(NC(=O)CNS(=O)(=O)c2cccs2)c1 0.00596
COc1ccc(NC(=O)CS(=O)CC(=O)Nc2cc(Cl)ccc2OC)cc1 (stereo not given) 0.00691
O=C(NCCc1c[nH]c2ccccc12)c1cnc2n(c1=O)CCS2 0.00796
COc1ccc2c(c1)cc(C(=O)O)n2C 0.00479
COc1cc2c(cc1OC)CN(CC(=O)Nc1cccc(C)c1)CC2 0.00456
COc1ccc(-n2c(=O)[nH]cc(C(=O)Nc3ccc(NC(C)=O)cc3)c2=O)cc1 0.0073

System: not listed separately
Experiment: inhibitors of Sendai virus-induced IRF3 signaling, primary screen, TLR/RLR signaling modifier project, cell-based, Sendai virus stimulus, luciferase, 10K MLSCN set (AID 602276;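 active = inhibition at or above 50% at 10 µM; inactive = inhibition below 50%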;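 also: firefly luciferase from ISG56 promoter only with Renilla not read in this screen; 0% = Sendai virus plus DMSO and 100% = medium plus DMSO without virus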)
Conditions: HEK293 RL24 IRF3 luciferase reporter, at 10 µM, hits give high values

inhibition, inactive:
Nc1nonc1N1CCCCC1 4.11%
CC1NC2(C(=O)N(Cc3ccccc3)c3ccccc32)C2C(=O)N(c3ccccc3)C(=O)C12 (stereo not given) 4.63%
CCNC(=O)C1CC(=O)N(Cc2ccc3c(c2)OCO3)C(=Nc2ccc(F)cc2)S1 (stereo not given) -2.28%
N/C(=N/O)c1nc(N2CCCC2)nc(N(c2ccccc2)c2ccccc2)n1 13.2%
O=C(CC1Oc2ccc(Cl)cc2NC1=O)NC1CCCCCC1 (stereo not given) 8.85%
O=C(CSc1n[nH]c(-c2ccco2)n1)Nc1sc2c(c1C(=O)Nc1ccccc1)CCCC2 4.06%
Cc1nc2ccc(S(=O)(=O)NCC(=O)N3CCc4ccccc4C3)cc2s1 -4.3%
CN(C1CCCCC1)S(=O)(=O)c1ccc(S(=O)(=O)N2CCN(CCC#N)CC2)cc1 3.23%
CCOC(=O)C(NC(=O)Nc1ccccc1)(OCC)C(F)(F)F (stereo not given) 16.5%
Cc1ccc(NC(=O)CCC(=O)O)cc1F 16.4%
Cc1cc(C)n(-c2cc(N3CCOCC3)ncn2)n1 2.82%
CC1CCCC(C)N1C(=O)COC(=O)c1ccc[nH]c1=O (stereo not given) 16.7%
COc1ccc(N(CC(=O)Nc2cc(C)ccc2C)S(=O)(=O)c2c(C)nn(C)c2C)cc1 -2.9%
Cc1ccc(-c2cc3nc4c(c(=O)n3[nH]2)CCCC4)cc1 -9.26%
CCSc1oc(-c2cccs2)nc1S(=O)(=O)c1ccccc1 14.5%
CNC(=O)c1nnn(Cc2ccccc2)c1NC(C)=O -13%
O=C(CSc1nnc2ccccn12)NCCN1C(=O)CSC1=O 7.75%
CC(=O)Nc1cccc(NC(=O)c2ccco2)c1 5.39%
O=C(CSc1nc2ccsc2c(=O)n1NC(=O)c1ccccc1)Nc1nccs1 -7.17%
O=S(=O)(c1ccccc1)N1CCN(S(=O)(=O)c2ccccc2)C1 10.4%
CN(C)S(=O)(=O)c1cccc(C(=O)Nc2cccnc2)c1 16.5%
COc1ccc(Cn2nnnc2CN2CCOCC2)cc1 16.9%
Cc1cc(NS(=O)(=O)c2ccccc2)no1 11.7%
O=C(/C=N/O)NCc1ccncc1 8.28%
Cc1cc(C(=O)NCc2ccc(S(N)(=O)=O)cc2)cs1 13.4%
CCn1cc(C(=O)N2CCOCC2)c(=O)c2cc(S(=O)(=O)N(C)C3CCCCC3)ccc21 12.2%
CCc1nnc(NC(=O)NCN2C(=O)C3C4C=CC(C4)C3C2=O)s1 (stereo not given) 7.26%
CC(=O)c1cc(Cl)ccc1OC(=O)c1ccco1 18.4%
CCOC(=O)CSc1nc2sc(C)c(C)c2c(=O)n1C 11%
O=C(c1ccco1)N1CCN(CCCCN2C(=O)c3ccccc3C2=O)CC1 15.1%
CS(=O)(=O)N(CC(=O)NCc1ccncc1)Cc1ccc(Cl)cc1 17.3%
CC1CCc2c(sc(N)c2C(N)=O)C1 (stereo not given) 5.07%
Cc1cc2ccccn2c1C(=O)c1ccncc1 11%
Cc1nnc(SCC(=O)NCCN2C(=O)CSC2=O)s1 9.12%
CCOC(=O)c1cccc(NC(=O)CNS(=O)(=O)c2cccs2)c1 -11.6%
COc1ccc(NC(=O)CS(=O)CC(=O)Nc2cc(Cl)ccc2OC)cc1 (stereo not given) 13.1%
O=C(NCCc1c[nH]c2ccccc12)c1cnc2n(c1=O)CCS2 -48.8%
COc1ccc2c(c1)cc(C(=O)O)n2C 11.6%
COc1cc2c(cc1OC)CN(CC(=O)Nc1cccc(C)c1)CC2 7.7%
COc1ccc(-n2c(=O)[nH]cc(C(=O)Nc3ccc(NC(C)=O)cc3)c2=O)cc1 9.68%
